PINK1 modulator – modulators of PINK1 expression | Potency, µM (highest dose often 76.6 µM), inactives show at the highest dose activation (PINK1 increase), hits mostly activators | PINK1 immunofluorescence, high-content cytometry, 24 h | 410,000 tested, 0.2% active; active = well fitted activation curve with a large enough effect; inconclusive = small, poorly fitted or top-dose-only effect; cell line not stated here; note: potency is the fitted concentration of half-maximal effect; % of control where 0% means no effect; nearly all actives have a fitted effect of over 65% in size
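PINK1 protein level read as immunofluorescence by microplate cytometer in a fixed, stained stable cell line after 24 h exposure to five compound concentrations, with CCCP as control.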
pAkt inh – blocks phosphorylation of Akt; Neuro2A IGF-stimulated pAkt S473 HTRF, 20 min; hits give low values; activity change, % for hits at 50 µM; 360,000 tested, 0.32% active; in the data active = activity change below about -80%; inconclusive = mostly about -51% to -80%; note: % is set by controls: 0 for no effect and ±100 for the full control effect
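Neuro2A cells (4,500/well, DMEM with 0.5% FBS) were treated with compound at a single 50 µM final concentration, stimulated with 6 nM IGF for 20 min at 37 °C, and lysed. Phospho-Akt Ser473 was read by HTRF as 665/615 ratio ×10^4.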
TCR act – activators of T cell receptors; primary human leukocytes, anti-CD3, IL-2 HTRF, 48 h; 330,000 tested, under 10 active; Potency, µM (titrated, usually from 9.22 µM), for inactives: at the top dose activation of IL-2 secretion, hits mostly activators; note: % of control where 0% means no effect
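Compounds are tested in HTS on primary human leukocytes co-incubated with a-CD3 beads for 48 hr. IL-2 output is measured by time-resolved FRET.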
BRCA1 expr act – activators of BRCA1 expression; MCF7-BRCA1-FFLuc reporter, luminescence, 48 h; response scale: scaled: vehicle 0%, 10 µM genistein 100%; Potency, µM (series often up to 46.1 µM), for the others: at the highest dose activation, actives largely listed as activators; 380,000 tested, 1.1% active; AID 624202; note: potency is the fitted concentration of half-maximal effect; nearly all actives have a fitted effect of over 80% in size
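MCF7-BRCA1-FFLuc cells, 2000/well in phenol-red-free MEM, attached 2 h then treated 48 h at 37 C. Luciferase luminescence read 15 min after reagent; normalized to genistein maximum activation (10microM) and DMSO, concentration-response fitted.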
The depositor's hits bear a star; i = inactive; ? = inconclusive; / = not tested or not shown; [ ] = another dose, or the depositor's remark. Sampled rows, rich in hits. Any-hit rate of the full collection: about 1.5%. Unless noted, calls come from the whole dose curve; as a rule, active = well fitted curve in the direction sought with a large enough effect; inconclusive = small, poorly fitted or top-dose-only effect, or another doubt; inactive = no such curve, though single readings can be large; an effect the other way counts as inactive or inconclusive.

SMILES	PINK1 modulator	pAkt inh	TCR act	BRCA1 expr act
COc1ccc(C(=O)N2CCn3c2nc2ccccc23)cc1	1%	i	1%	13µM*
c1ccc2c(c1)ccn2-n1ccc2ccccc21	2%	/	/	0%
Cc1ccc2c(c1)cc(CN(C)Cc1nc(C)cs1)c(=O)n2C	0%	/	/	/
C=CCN1C(=O)/C(=C/c2ccc(OC(C)=O)c(OCC)c2[N+](=O)[O-])SC1=S	4.5µM*	i	-3%	-22%
O=C(Nc1cccc(Cl)c1)C1CCN(c2nc3ccccc3nc2C(F)(F)F)CC1	?	/	/	0%
Cc1nnc(SCc2cccs2)[nH]c1=O	-2%	i	-4%	-3%
CCOc1ccccc1NC(=O)c1nn(C)c2c1CSc1ccccc1-2	0%	/	/	/
CCN1C(=O)CC(N2CCN(c3ccc(C(=O)c4ccccc4)cc3)CC2)C1=O (centres undefined)	0%	i	1%	11µM*
O=C(NN=Cc1ccccc1Cl)c1ccccc1	2%	i	/	5.6µM*
CCn1nnc(NC(=O)c2ccc(C(C)(C)C)cc2)n1	0%	-108%*	-5%	?
O=C1COc2ccc(OCc3ccc(F)cc3)cc21	8%[38.3 µM]	i	/	2.8µM*
COc1ccc(NC(=O)c2coc(=O)c3ccccc23)cc1OC	0%	/	/	/
Cc1oc(-c2ccccc2NS(C)(=O)=O)nc1CN(C)Cc1ccc(Cl)cc1	-1%	/	/	/
Cn1cccc1-c1cc(C(=O)N/N=C/c2ccc(F)cc2)[nH]n1	2%	i	-7%	-14%
COC(=O)c1cc(-c2ccc(C)cc2)n[nH]1	1%	i	0%	10µM*
Cc1ccc(NC(=O)Nc2ccc3c(c2)OCO3)c(Br)c1	9%	i	0%	1.8µM*
CC(=O)N[C@@H](C)C(=O)NCC1Cc2cc(C)cc(-c3cnccn3)c2O1 (some centres undefined)	0%	/	/	/
N#C/C(=C/c1ccc(Sc2nc3ccccc3[nH]2)o1)c1cccc(F)c1	?	i	1%	-67%
Fc1cccc(/C=N/Nc2ccccn2)c1	2%	i	4%	7.9µM*
CCOC(=O)N1CCN(C(=O)CN(Cc2ccc(Cl)cc2)S(=O)(=O)c2ccccc2)CC1	-3%	-103%*	-6%	-30%
O=C(NC1CC1)[C@@H]1C[C@@H](Sc2nc3ccccc3[nH]2)CN1CC1CCCCC1	1%	/	/	/
O=C(NCCN1CCOCC1)c1ccc(F)cc1	4%[38.3 µM]	-101%*	-2%	25%
COC(=O)C(Cc1ccc(OC(=O)c2ccccc2Cl)cc1)N1Cc2ccccc2C1=O (centres undefined)	-3%	i	-2%	6.3µM*
COc1cc(=O)n2c(c1C(=O)N(C)Cc1cscn1)CCN(C(=O)c1ccc(C)c(C)c1)CC2	1%	/	/	/
C#Cc1cccc(C(=O)NCc2nc(-c3ccccc3NC(=O)C3CCCO3)oc2C)c1 (centres undefined)	1%	/	/	/
SMILES	PINK1 modulator	pAkt inh	TCR act	BRCA1 expr act
CN(C)c1ccc(/C=C2\SC(=S)N(Nc3ncc(C(F)(F)F)cc3Cl)C2=O)cc1	18µM*	i	1%	14%
Cc1ccc(-c2noc(C3CCCN(C(=O)c4ccccc4Br)C3)n2)o1 (centres undefined)	2%	i	1%	10µM*
Cc1cccc(-c2noc(CSc3ccccc3)n2)c1	1%	i	-1%	3.2µM*
COc1ccc(-c2noc(Cc3cccs3)n2)cc1	-1%	/	1%	13µM*
NC(N)=Nc1nc(C2COc3ccccc3O2)cs1 (centres undefined)	1%	i	1%[46.1 µM]	?
Cc1nc(SCC(=O)Nc2ccc3c(c2)OCO3)c(C#N)c2c1CCCC2	9%	i	2%	7.1µM*
COc1ccc(NC(=O)Cn2cnc3ccc(S(=O)(=O)N4CCC(C)CC4)cc3c2=O)cc1OC	26%	/	/	-16%
Cc1ccc(C(=O)N(Cc2cc3cc4c(cc3nc2N2CCOCC2)CCC4)CC2CCCO2)cc1 (centres undefined)	2%	/	/	/
CCN(c1ccccc1)c1nc2ccsc2c(=O)s1	1%	i	4%	34%
O=C(Nc1cccc([N+](=O)[O-])c1)c1cc2ccccc2cc1O	2.5µM*	i	-4%	5%
CC(C)c1nc2sc3c(NCc4ccco4)ncnc3c2c2c1COC(C)(C)C2	4%	-104%*	5%	-3%
O=C(N/N=C/c1c[nH]c2ccccc12)c1ccccc1	0%	i	11%	10µM*
CNc1nnc(CSc2nc3ccccc3s2)s1	-1%	i	-2%[46.1 µM]	11µM*
CCCn1cnc2cc(NCc3cccc(OC)c3)ccc21	4%[38.3 µM]	i	4%	5µM*
